Measured values taken from PubChem BioAssay.
Calls of active or inactive are those of the source.

Assays:
[1] = optical density shifts of acrAB sulA E. coli – strain DRC41, OD650, 48 h, E. coli filamentation inducer project, primary screen (AID 1152); details: higher = more signal, called active from +8 up or from −8 down;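 also: E. coli MC1000 strain DRC41 lacking acrAB efflux pump and sulA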
[2] = probe aLefty1 binding on compound microarray – biochemical, small-molecule microarray, 635/667 nm fluorescence, primary screen (AID 1153); details: higher = more signal;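 also: score merges spot fluorescence with signal-to-noise ratio from the scanned slide images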
[3] = plasmodial surface anion channel blockers, osmotic lysis – cell-based, P. falciparum Indochina, OD700, 1 h, primary screen (AID 1154); details: P. falciparum Indochina infected RBC osmotic lysis, higher = more signal, called active from +8 up or from −8 down
[4] = plasmodial surface anion channel blockers, osmotic lysis – cell-based, P. falciparum Indochina, OD700, 2 h, primary screen (AID 1155);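 also: lysis reports solute entry through the parasite surface anion channel PSAC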; details: P. falciparum Indochina infected erythrocytes, higher = more signal, called active from +8 up or from −8 down
[5] = changes in parasitized red cell lysis, either direction – P. falciparum Indochina, OD700, 3 h, PSAC antagonist project, primary screen (AID 1156); details: P. falciparum-infected erythrocytes, osmotic lysis, higher = more signal, called active from +8 up or from −8 down
[6] = plasmodial surface anion channel blockers, osmotic lysis – cell-based, P. falciparum Indochina, OD700, 18 h, primary screen (AID 1157); details: P. falciparum Indochina infected erythrocytes, osmotic lysis OD700, 18 h; higher = more signal, called active from +8 up or from −8 down
[7] = S6 kinase pathway phospho-S6 level changes – cell-based, A549, cytoblot, luminescence, serum-stimulated, primary screen (AID 1158); details: 5 h, higher = more signal;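 also: serum-stimulated A549 lung adenocarcinoma cells; signal is phosphorylated S6 detected by cytoblot immunostaining with HRP secondary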
[8] = target: NADPH oxidase 2 (Homo sapiens) (UniProt P04839); experiment: compounds shifting NOX2 Amplex Red fluorescence – cell-based, HEK293-NOX2, PMA-stimulated, NOX inhibitor project, primary screen (AID 1159); details: 45 min, higher = more signal, called active from +8 up or from −8 down; also: test concentration not given here
NADPH oxidase 2 (Homo sapiens), sequence (P04839 whole entry, looked up): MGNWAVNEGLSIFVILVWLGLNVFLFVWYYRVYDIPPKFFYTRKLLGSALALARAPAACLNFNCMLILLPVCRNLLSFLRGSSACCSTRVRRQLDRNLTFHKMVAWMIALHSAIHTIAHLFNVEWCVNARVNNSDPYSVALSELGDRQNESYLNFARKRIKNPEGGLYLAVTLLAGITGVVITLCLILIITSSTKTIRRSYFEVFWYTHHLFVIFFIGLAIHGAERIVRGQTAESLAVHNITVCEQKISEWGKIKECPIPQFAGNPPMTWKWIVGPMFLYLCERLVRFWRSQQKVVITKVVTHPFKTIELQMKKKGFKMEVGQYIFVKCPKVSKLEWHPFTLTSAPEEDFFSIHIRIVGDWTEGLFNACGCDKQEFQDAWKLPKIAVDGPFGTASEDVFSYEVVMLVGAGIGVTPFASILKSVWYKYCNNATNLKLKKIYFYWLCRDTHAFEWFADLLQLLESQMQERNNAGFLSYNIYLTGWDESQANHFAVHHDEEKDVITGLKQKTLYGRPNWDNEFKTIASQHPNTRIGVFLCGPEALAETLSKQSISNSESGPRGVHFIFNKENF

[9] = target: NADPH oxidase 4 (Homo sapiens) (UniProt Q9NPH5); experiment: compounds shifting NOX4 Amplex Red fluorescence – cell-based, HEK293-NOX4, tetracycline-induced, NOX inhibitor project, primary screen (AID 1160); details: HEK293-NOX4, Amplex Red H2O2 fluorescence, 45 min; higher = more signal, called active from +8 up or from −8 down
NADPH oxidase 4 (Homo sapiens), sequence (Q9NPH5 whole entry, looked up): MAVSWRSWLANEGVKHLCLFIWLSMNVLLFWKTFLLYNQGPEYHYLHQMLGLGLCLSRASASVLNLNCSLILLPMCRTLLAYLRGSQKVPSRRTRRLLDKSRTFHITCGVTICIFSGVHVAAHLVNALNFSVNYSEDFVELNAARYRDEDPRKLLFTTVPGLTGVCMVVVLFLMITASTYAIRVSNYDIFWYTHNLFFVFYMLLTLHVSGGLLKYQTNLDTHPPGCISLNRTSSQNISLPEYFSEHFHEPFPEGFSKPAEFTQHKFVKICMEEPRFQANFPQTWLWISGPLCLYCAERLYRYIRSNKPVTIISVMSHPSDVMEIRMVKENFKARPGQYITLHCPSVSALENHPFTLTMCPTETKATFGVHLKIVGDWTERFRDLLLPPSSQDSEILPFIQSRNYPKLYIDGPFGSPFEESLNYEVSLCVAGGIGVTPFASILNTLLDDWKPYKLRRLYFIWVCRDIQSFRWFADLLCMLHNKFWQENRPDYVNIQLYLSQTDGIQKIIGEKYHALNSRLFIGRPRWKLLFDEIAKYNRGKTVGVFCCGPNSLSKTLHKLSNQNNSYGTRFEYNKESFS

[10] = target: NADPH oxidase 5 (Homo sapiens) (UniProt Q96PH1); experiment: compounds shifting NOX5 Amplex Red fluorescence – cell-based, HEK293-NOX5, NOX inhibitor project, primary screen (AID 1161); details: HEK293-NOX5, ionomycin, 45 min, higher = more signal
NADPH oxidase 5 (Homo sapiens), sequence (Q96PH1 whole entry, looked up): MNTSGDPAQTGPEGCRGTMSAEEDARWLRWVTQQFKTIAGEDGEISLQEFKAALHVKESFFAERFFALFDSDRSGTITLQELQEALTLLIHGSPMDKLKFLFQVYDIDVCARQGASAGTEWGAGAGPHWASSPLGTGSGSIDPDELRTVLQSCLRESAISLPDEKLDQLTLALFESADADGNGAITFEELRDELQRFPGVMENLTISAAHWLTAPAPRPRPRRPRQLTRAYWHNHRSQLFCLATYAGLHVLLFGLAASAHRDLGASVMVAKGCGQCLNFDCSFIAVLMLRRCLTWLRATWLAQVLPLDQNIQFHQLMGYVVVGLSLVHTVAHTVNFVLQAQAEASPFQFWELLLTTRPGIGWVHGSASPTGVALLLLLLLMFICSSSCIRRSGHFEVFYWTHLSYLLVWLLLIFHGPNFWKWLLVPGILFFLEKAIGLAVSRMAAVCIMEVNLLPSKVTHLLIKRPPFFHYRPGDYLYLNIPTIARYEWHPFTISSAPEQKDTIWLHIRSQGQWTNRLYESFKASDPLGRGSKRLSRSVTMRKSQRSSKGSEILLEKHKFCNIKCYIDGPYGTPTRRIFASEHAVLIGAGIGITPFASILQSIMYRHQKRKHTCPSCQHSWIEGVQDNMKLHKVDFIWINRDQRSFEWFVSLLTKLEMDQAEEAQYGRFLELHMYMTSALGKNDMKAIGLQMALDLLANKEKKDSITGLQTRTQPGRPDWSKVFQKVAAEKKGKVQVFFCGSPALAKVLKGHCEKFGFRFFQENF

[11] = compound effects on lung adenocarcinoma cell viability – A549, calcein-AM fluorescence, 48 h, basal, profiling panel (AID 1162); details: higher = more signal; also: test concentration not given here
[12] = compound effects on differentiated 3T3-L1 adipocyte viability – cell-based, 3T3-L1 adipocytes, calcein-AM fluorescence, 48 h, basal, profiling panel (AID 1163); details: 3T3-L1 adipocytes viability, higher = more signal; also: test concentration not given here
[13] = compound effects on hepatocellular carcinoma cell viability – HepG2, calcein-AM fluorescence, 48 h, basal, profiling panel (AID 1164); details: higher = more signal; also: test concentration not given here
[14] = compound effects on multiple myeloma cell viability – MM1S, calcein-AM fluorescence, 48 h, basal, profiling panel (AID 1165); details: higher = more signal;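 also: viability of MM1S multiple myeloma cells under basal unstimulated conditions; test concentration not given here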
[15] = calcein-AM signal in unstimulated myeloma cells – cell-based, calcein-AM fluorescence, 48 h, PK04 Diversity Set, profiling panel (AID 1166); details: RPMI8226 myeloma viability, higher = more signal;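 also: cells grown under basal conditions without added stimulus; test concentration not given here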
[16] = JC-1 mitochondrial signal, unstimulated HepG2 cells – cell-based, JC-1 fluorescence, 24 h, 100 nL compound, profiling panel (AID 1167); details: HepG2 mitochondrial potential, higher = more signal; also: test concentration not given here
[17] = JC-1 mitochondrial signal, unstimulated adipocytes – cell-based, JC-1 fluorescence, 3T3-L1 adipocytes, 24 h, 100 nL compound, profiling panel (AID 1168); details: JC-1 mitochondrial fluorescence, higher = more signal, called active from +8 up or from −8 down; also: test concentration not given here
[18] = JC-1 mitochondrial signal, unstimulated myeloma cells – cell-based, JC-1 fluorescence, RPMI8226, 24 h, 100 nL compound, profiling panel (AID 1169); details: JC-1 mitochondrial potential fluorescence, higher = more signal; also: test concentration not given here
[19] = JC-1 mitochondrial signal, unstimulated MM1S myeloma – cell-based, JC-1 fluorescence, 24 h, 100 nL compound, profiling panel (AID 1170); details: MM1S mitochondrial potential, higher = more signal; also: test concentration not given here
[20] = resazurin metabolic signal in A549 cells – cell-based, resazurin fluorescence, 24 h, PK04 Diversity Set, profiling panel (AID 1171); details: A549 viability, higher = more signal, called active from +8 up or from −8 down; also: test concentration not given here

SMILES	z-score [1]	composite z-score [2]	z-score [3]	z-score [4]	z-score [5]	z-score [6]	z-score [7]	z-score [8]	z-score [9]	z-score [10]	z-score [11]	z-score [12]	z-score [13]	z-score [14]	z-score [15]	z-score [16]	z-score [17]	z-score [18]	z-score [19]	z-score [20]
C=CCOC(=O)[C@H]1[C@@H]2C(=O)O[C@@H](c3ccccc3)[C@@H](c3ccccc3)N2[C@@H](c2ccc(OCCOC(=O)[C@@H]3C[C@@H]4C(=O)N[C@@H](Cc5ccccc5)C(=O)N4[C@@H]3c3ccc(O)cc3)cc2)[C@]12C(=O)Nc1ccccc12	-0.126 (inactive)	-0.0235	2.33 (inactive)	0.776 (inactive)	1.28 (inactive)	0.914 (inactive)	0.896	1.48 (inactive)	1.14 (inactive)	2.13	0.137	-0.156	-0.338	-1.31	0.0712	-1.37	-0.262 (inactive)	-0.616	-1.02	0.0598 (inactive)
CC(C)CNC(=O)[C@@H]1c2ccccc2C(=O)N(C(C)C)[C@H]1c1ccc(CO)cc1	0.941 (inactive)	-0.0559	0.747 (inactive)	-0.483 (inactive)	-0.758 (inactive)	-0.779 (inactive)	1.85	-0.215 (inactive)	0.443 (inactive)	0.887	0.456	1.27	1.15	0.333	1.49	1.49	1.29 (inactive)	0.793	-0.357	-0.174 (inactive)
COCCOC(=O)N1C(=O)[C@@]2(c3ccccc31)[C@H](C(=O)N1CCCCCCC1)[C@H]1C(=O)O[C@H](c3ccccc3)[C@H](c3ccccc3)N1[C@@H]2c1ccc(O)cc1	1.51 (inactive)	3.16	0.822 (inactive)	-0.0852 (inactive)	0.367 (inactive)	-0.0764 (inactive)	1.94	-3.28 (inactive)	-0.538 (inactive)	-4	0.452	0.688	1.11	-0.233	-1.54	-0.229	1.45 (inactive)	-0.564	-0.21	0.17 (inactive)
CCCCC(=C=CC[C@@H](O)c1ccc(OCCO)cc1)C[C@@H](O)c1ccccn1	0.26 (inactive)	0.122	15.7 (active)	2.47 (inactive)	0.871 (inactive)	0.849 (inactive)	-0.787	-0.697 (inactive)	-0.351 (inactive)	-1.77	-0.0074	0.0358	0.333	-2.63	-0.616	-1.05	-1.58 (inactive)	-0.674	-0.94	-0.477 (inactive)
CCCCC(=C=CC[C@H](O)c1ccc(OCCO)cc1)C[C@H](O)c1ccccn1	0.558 (inactive)	-0.0536	15.4 (active)	2.3 (inactive)	1.11 (inactive)	1.07 (inactive)	0.433	1.26 (inactive)	0.364 (inactive)	-1.34	1.47	-0.398	0.701	-0.556	-0.585	-0.0776	-0.794 (inactive)	-0.485	-0.603	1.07 (inactive)
CN(C)C(=O)[C@@]1(CCS(=O)(=O)c2ccccc2)N=C(c2ccc(OCCCO)cc2)O[C@H]1c1ccccc1N=[N+]=[N-]	0.395 (inactive)	-0.148	28.1 (active)	27.4 (active)	1.78 (inactive)	2.09 (inactive)	-0.76	-2.01 (inactive)	-0.478 (inactive)	-0.984	0.137	-0.471	1.27	-1.68	-0.941	0.121	-0.477 (inactive)	-1.32	-0.591	-0.217 (inactive)
COc1ccc([Si](C)(C)[C@H]2[C@H](CCn3cc([C@H](O)c4ccccc4)nn3)O[C@@]3(C(=O)N(C)c4c(Br)cc(C)cc43)[C@@H]2C)cc1	0.45 (inactive)	-0.196	5.6 (inactive)	1.59 (inactive)	1.25 (inactive)	1.11 (inactive)	-0.108	0.276 (inactive)	0.825 (inactive)	0.37	-1.94	1.69	-4.58	-2.48	-4.31	-0.281	-0.162 (inactive)	-1	0.212	-2.66 (inactive)
COCCOC(=O)N1C(=O)[C@@]2(c3cc(C#Cc4ccc(OC)cc4)ccc31)[C@H](c1ccc(OCCO)cc1)N1[C@H](c3ccccc3)[C@H](c3ccccc3)OC(=O)[C@H]1[C@@H]2C(=O)N1CCCCCCC1	0.543 (inactive)	2.74	2 (inactive)	0.481 (inactive)	0.306 (inactive)	0.0489 (inactive)	1.59	0.928 (inactive)	0.274 (inactive)	1.19	0.571	1.96	0.856	-0.0692	0.81	-0.16	-2.31 (inactive)	-0.684	-1	-0.436 (inactive)
COC(=O)[C@@]1(Cc2ccccc2CN=[N+]=[N-])COC(c2ccc(OCCCO)cc2)=N1	-0.156 (inactive)	0.2	23.8 (active)	9.9 (active)	4.61 (inactive)	0.959 (inactive)	0.202	-3.07 (inactive)	-0.519 (inactive)	-3.18	-1.19	-0.19	-0.891	-3.53	-0.691	-2.15	-0.428 (inactive)	-1.01	0.515	-0.657 (inactive)
CCCCN1CC=CC23O[C@@H]4C=CCOC(=O)[C@@H]4[C@H]2C(=O)N(C(CO)C(C)C)[C@@H]3C1=O (stereo not given in full)	-0.62 (inactive)	-0.0697	1.16 (inactive)	0.574 (inactive)	1.06 (inactive)	0.407 (inactive)	-0.272	0.835 (inactive)	0.17 (inactive)	1.88	-0.503	-1.13	-0.803	0.543	-0.42	-0.528	-0.713 (inactive)	0.184	-0.071	-0.519 (inactive)
CCCCN1CC=CC23O[C@@H]4C=CCOC(=O)[C@@H]4[C@H]2C(=O)N(CCO)[C@@H]3C1=O (stereo not given in full)	-0.492 (inactive)	0.175	-0.366 (inactive)	0.574 (inactive)	0.349 (inactive)	0.381 (inactive)	-0.415	1.51 (inactive)	1.08 (inactive)	0.669	0.0738	-0.426	0.442	-1.05	0.342	-0.454	0.302 (inactive)	0.837	-0.209	-0.437 (inactive)
COc1ccc(CCNC(=O)[C@@H]2c3ccccc3C(=O)N(CC34CC5CC(CC(C5)C3)C4)[C@H]2c2ccc(CO)cc2)cc1	0.414 (inactive)	-0.0982	5.38 (inactive)	0.345 (inactive)	0.68 (inactive)	-0.484 (inactive)	1.15	-2.37 (inactive)	-1.91 (inactive)	-5.14	0.263	1.63	0.463	-1.39	-0.559	1.47	-0.138 (inactive)	-0.435	-0.0819	0.228 (inactive)
COCCOC(=O)N1C(=O)[C@@]2(c3cc(C#CC4=CCCCC4)ccc31)[C@H](c1ccc(OCCO)cc1)N1[C@H](c3ccccc3)[C@H](c3ccccc3)OC(=O)[C@H]1[C@@H]2C(=O)N1CCCCCCC1	3.39 (inactive)	1.85	2.24 (inactive)	0.742 (inactive)	0.171 (inactive)	-0.521 (inactive)	2.26	1.44 (inactive)	0.639 (inactive)	1.3	0.508	1.35	1.5	0.177	-0.288	-0.288	-2.7 (inactive)	-1.19	-1.21	-2.16 (inactive)
CCCCCN1CC=CC23O[C@@H]4C=CCOC(=O)[C@@H]4[C@H]2C(=O)N(CCCCCO)[C@@H]3C1=O (stereo not given in full)	1.73 (inactive)	-0.0766	1.47 (inactive)	0.702 (inactive)	1.45 (inactive)	0.601 (inactive)	0.461	1.35 (inactive)	0.575 (inactive)	1.94	-0.438	-0.28	-1.03	1.27	-1.6	-0.012	0.211 (inactive)	0.85	0.876	-0.0947 (inactive)
CN1C(=O)[C@]2(CCS(=O)(=O)c3ccccc3)N=C(c3ccc(OCCCO)cc3)O[C@@H]2c2ccccc21	-1.06 (inactive)	0.18	29.6 (active)	27.2 (active)	2.49 (inactive)	1.87 (inactive)	-0.0831	0.276 (inactive)	-0.0954 (inactive)	-1.12	-0.189	-1.15	0.881	-2.04	-1.77	-0.447	-0.466 (inactive)	-0.852	0.48	-0.015 (inactive)
Cc1ccc(S[C@]2(C(=O)NC3CC3)CC(=O)N(Cc3cc(C(F)(F)F)cc(C(F)(F)F)c3)[C@@H]2c2ccc(CO)cc2I)cc1	0.147 (inactive)	-0.625	5.58 (inactive)	0.774 (inactive)	0.231 (inactive)	0.229 (inactive)	-0.185	1.52 (inactive)	-1.62 (inactive)	1.14	-0.155	-0.136	0.311	-2.53	-1.81	-0.9	-0.373 (inactive)	-0.921	-2.03	0.851 (inactive)
C[N+](C)(C)CCCCCCNC(=O)[C@@H]1C[C@@H]2C(=O)N[C@@H](Cc3ccccc3)C(=O)N2[C@@H]1c1ccc(O)cc1	0.38 (inactive)	0.286	3.42 (inactive)	0.0655 (inactive)	-0.406 (inactive)	0.0311 (inactive)	-0.491	0.627 (inactive)	0.203 (inactive)	0.0921	-0.428	-0.482	0.223	0.337	-0.0064	-1.12	-0.055 (inactive)	-0.862	-0.401	0.47 (inactive)
O=C1NC(=O)C2C1C=CC(C(O)c1cccc(O)c1)N2Nc1ccc(Cl)cc1Cl (stereo not given)	-4.5 (inactive)	0.139	4.82 (inactive)	1.36 (inactive)	-0.608 (inactive)	0.901 (inactive)	-1.22	-0.897 (inactive)	-5.3 (inactive)	-3.11	-1.09	-0.648	-1.13	-3.03	-1.52	-2.54	-0.299 (inactive)	-0.39	0.0224	-0.728 (inactive)
